TRb-SRC2 inh: disrupts binding of human TR beta to SRC2; P10828; TRbeta-SRC2 peptide binding, fluorescence polarization; receptor liganded with 1 µM T3; Potency, µM (highest dose often 106 µM), for the others: at the highest dose activity change, negative = inhibition, usual class: inhibitors; 280,000 tested, 0.065% active;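 also: plate controls were bound peptide for no effect and peptide without receptor for full effect; nearly all actives have a fitted effect of over 50% in size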
Target sequence (P10828 whole entry, looked up): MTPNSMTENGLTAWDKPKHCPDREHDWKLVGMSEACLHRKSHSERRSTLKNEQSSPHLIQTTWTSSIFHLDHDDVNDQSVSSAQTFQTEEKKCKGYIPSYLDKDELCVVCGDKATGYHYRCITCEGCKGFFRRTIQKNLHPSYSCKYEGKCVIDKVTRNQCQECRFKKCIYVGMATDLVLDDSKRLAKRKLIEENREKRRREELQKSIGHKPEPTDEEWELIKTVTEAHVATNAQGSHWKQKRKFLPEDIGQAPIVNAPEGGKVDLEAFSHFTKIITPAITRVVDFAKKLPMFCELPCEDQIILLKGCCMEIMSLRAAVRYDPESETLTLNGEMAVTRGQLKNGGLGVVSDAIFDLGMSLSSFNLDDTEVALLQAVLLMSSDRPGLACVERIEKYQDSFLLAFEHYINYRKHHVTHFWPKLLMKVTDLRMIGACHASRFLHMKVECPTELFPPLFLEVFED
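Read-out is fluorescence polarization (555 nm excitation, 632 nm emission) of a Texas Red SRC2 coactivator peptide; loss of signal reflects blocked binding to human TRb ligand-binding domain in the presence of 1 uM T3.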
Tau fluor cs: counter-screen for tau fibril formation inhibitors; 280,000 tested, 0.93% active; tau K18 P301L Alexa594 fluorescence, heparin fibrillization; AID 1463; Potency, µM (top dose mostly 57.7 µM), for inactives: at the highest dose activity change, negative = decrease; also: nearly all actives have a fitted effect of over 55% in size
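Human tau K18 P301L (15 uM unlabeled, 0.24 uM Alexa 594-labeled) in 100 mM sodium acetate pH 7 with 20 uM heparin, 6 hr at 37 C. ThT 30 uM added, 1 hr ambient; Alexa 594 FP and total fluorescence read at 555/632 nm.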
TexasRed fluor: counter-screen for TRb-SRC2 inhibitors: fluorescence interference; TRb/SRC2 Texas Red total fluorescence interference; Potency, µM (series often up to 106 µM), for inactives: at the highest dose fluorescence change, negative = quenching; 280,000 tested, 0.29% active; AID 1479; active = well fitted curve in either direction with a large enough effect; inconclusive = small, poorly fitted or top-dose-only effect
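Human TRβ ligand-binding domain (0.6 uM) and Texas Red SRC2 peptide (20 nM) in Tris buffer with 1 uM T3 and 5% DMSO were incubated with pinned compound for 5 hr at ambient temperature. Total fluorescence was computed as S + 2P (555/632 nm).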
Tau FP inhib: tau fibrillization inhibition (FP). P10636. K18 P301L tau heparin fibrillization, Alexa594 FP, 6 h. Potency, µM (highest dose often 57.7 µM), inactives show at the highest dose activity, negative = inhibition, hits mostly inhibitors. 280,000 tested, 0.39% active. AID 1468; also: nearly all actives have a fitted effect of over 55% in size
Target sequence (P10636 561-689 P618L limits assumed): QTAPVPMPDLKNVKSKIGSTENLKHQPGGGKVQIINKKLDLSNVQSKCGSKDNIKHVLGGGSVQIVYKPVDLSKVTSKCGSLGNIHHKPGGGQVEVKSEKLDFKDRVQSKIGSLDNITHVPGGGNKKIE
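Compound effects on tau fibrillization are measured by Alexa 594 fluorescence polarization (ex 555, em 632 nm). K18 P301L tau is used at 15 uM with 0.24 uM labeled tracer, and 20 uM heparin induces aggregation over 6 hr at 37 C.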
Tau fibril ThT: tau fibrillization inhibition (ThT binding); P10636; recombinant tau K18 P301L (four-repeat tau fragment), heparin-induced fibrillization, ThT fluorescence; Potency, µM (titrated, usually from 57.4 µM), inactives show at the top dose activity, negative = inhibition, most hits filed as inhibitors; 270,000 tested, 2.1% active; AID 1460; also: nearly all actives have a fitted effect of over 55% in size
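Heparin-induced fibrillization of the P301L-mutant K18 repeat-domain fragment of human tau was followed by ThT binding in quantitative high-throughput format.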
The depositor's hits bear a star; u = inconclusive; x = no result given; [ ] = another dose, or the depositor's remark. This is a sample that favours compounds with a hit; in the whole collection about 3.1% have one here. Unless noted, calls follow the shape of the dose curve; as a rule, active = well fitted curve in the direction sought with a large enough effect; inconclusive = small, poorly fitted or top-dose-only effect, or another doubt; inactive = no such curve, though single readings can be large; an effect the other way counts as inactive or inconclusive. Unless noted, % is scaled to controls: 0 for no effect and ±100 for the full control effect; potency is read from the fitted curve at half-maximal effect.

SMILES	TRb-SRC2 inh	Tau fluor cs	TexasRed fluor	Tau FP inhib	Tau fibril ThT
CCOC(=O)C1(C)C=C(Nc2ccc(OC)cc2)C(=O)N1c1ccc(OC)cc1 (stereo unspecified)	-13%	-1%	0%	2%	4%
CC[C@H](C)C(=O)O[C@H]1C[C@H](O)C=C2C=C[C@H](C)[C@H](CC[C@@H](O)C[C@@H](O)CC(=O)O)[C@H]21	6%	-1%	-4%	-2%	-1%
CCc1ccc2[nH]c(C(=O)Nc3ccc4c(c3)OCO4)cc2c1	6%	u	-4%	17%	u
CC1=C(C)/C(=N\OS(=O)(=O)c2ccc(C)cc2)C=CC1=O	-1%	u	1%	16µM*	10µM*
CCc1ccc2c(c1)C1(NN=C(c3cccc4ccccc34)S1)C(=O)N2 (stereo unspecified)	-9%	u	0%	13%	16µM*
O=c1cc(-c2ccccc2)[nH]c2[nH]n(-c3ccccc3)c(=O)c12	-3%	-22%	-4%	u	20µM*
COc1ccc2c(c1)CC(C(=O)NCCCN1CCN(c3cccc(Cl)c3)CC1)CO2 (stereo unspecified)	7%	-15%	-22%	6%	-14%
Cc1ccc2c(c1)N=C(c1ccccc1)CC(C(Cl)Cl)=N2	3%	u	-1%	u	16µM*
CC(=O)c1ccc(NC(=O)CN2C(=O)CCc3ccccc32)cc1	-7%	-23%	1%	-1%	u
N#Cc1cccc(-n2nnnc2-c2ccccn2)c1	5%	14µM*[quencher]	-12%	-2%	6.3µM*
O=C(O)CCCNS(=O)(=O)/C=C/c1ccccc1	-2%	3%	1%	9%	7%
Cc1cc(C)c(S(=O)(=O)ON2C(=O)c3ccccc3C2=O)cc1C	-13%[53 µM]	-9%	0%[53 µM]	u	u
COC(=O)[C@@]1(C)CCC[C@@]2(C)c3ccc(O)c(C(C)C)c3CCC21 (stereo partly specified)	6%	16µM*[quencher]	-2%	-11%	u
FC(F)(F)c1ccc2c(c1)N1CCCC1CN2 (stereo unspecified)	-11%	u	-4%	-7%	18µM*
[O-][n+]1onc2c1CCC(=N/O)/C2=N\Nc1ccccc1	-6%	u	u	u	14µM*
CCCCCNC(=O)c1ccc2c(=O)[nH]c3c(C(=O)NCC4CCCO4)sc(=S)n3c2c1 (stereo unspecified)	8%	-29%	-21%	10%	14µM*
Nc1c(S(=O)(=O)O)cc(Nc2cccc3ccccc23)c2c1C(=O)c1ccccc1C2=O	-7%	x	-27%	x	x
O=C1Nc2ccccc2/C1=N/N=C/c1cccc(O)c1	0%	u	-9%	2%	11µM*
CC(=O)NCCN=C(C)c1sc2ccccc2c1O	-3%	-14%	-6%	8%	u
CCOC(=O)CC(NC(=O)c1cc2cc(Cl)ccc2oc1=O)c1ccc(C)cc1 (stereo unspecified)	-10%	-22%	14µM*[quencher]	-10%	-13%
CN(C)S(=O)(=O)c1cccc(NC(=S)Nc2cc(Cl)cc(Cl)c2)c1	-5%	u	-4%	25µM*	-11%
Nc1c(Cl)ncnc1N/N=C/c1ccccn1	2%	-14%	-5%	-4%	u
Cc1ccc(C(=O)NN2C(=O)/C(=C/c3cn(C)c4ccccc34)SC2=S)cc1	-10%	2%	-7%	7%	7%
CC(C)=CCc1c2c(c3occ(-c4ccc(O)cc4)c(=O)c3c1O)C=CC(C)(C)O2	8%	3.2µM*[quencher]	0%	22µM*	u
CCc1ccc[n+](-c2[nH]c(=O)sc2/C=N/N=C(\[O-])CCn2c3ccccc3c3ccccc32)c1	-11%	u	-3%	4%	16µM*
SMILES	TRb-SRC2 inh	Tau fluor cs	TexasRed fluor	Tau FP inhib	Tau fibril ThT
COc1ccccc1Nc1ccc([N+](=O)[O-])cc1N	-9%	u	-1%	13%	14µM*
Cc1ccc(S(=O)(=O)/N=C2/C=C(Sc3ncn[nH]3)C(=O)c3ccccc32)c(C)c1	28µM*	u	-15%	28µM*	10µM*
CC(=O)Nc1ccc(C2=NNC(=Nc3ccc(S(=O)(=O)N4CCOCC4)cc3)SC2)cc1	-6%	16µM*[quencher]	-8%	u	4.5µM*
O=C(CSc1nnc(SCc2cccc3ccccc23)s1)N/N=C/c1c[nH]c2ccccc12	4%	3.5µM*[quencher]	0%	14%	-15%
CCOc1ccc(-c2cn3c(n2)sc2cc(C(=O)NCCCN4CCCCC4)ccc23)cc1	-3%	u	-30%	3%	-3%
O=C1CCCC(O)=C1N=Nc1ccc(C(=O)O)cc1	u	-25%	18%	-9%	u
Cc1ccc(-n2[nH]c(C)c(/C=N/Nc3ccc([N+](=O)[O-])cc3[N+](=O)[O-])c2=O)cc1C	-6%	4.5µM*[quencher]	-5%	20µM*	2.2µM*
CC(=O)Nc1ccc(Nc2ncc([N+](=O)[O-])c(Nc3ccc(NC(C)=O)cc3)n2)cc1	-17%	-30%	-5%	-7%	8.9µM*
CC(CCc1ccccc1)NC(=O)CNC(=S)N(Cc1cccs1)C1CCCC1 (stereo unspecified)	-4%	-19%	-3%	-1%	-17%
Cc1cc(C)cc(N2CCn3c2nc2c3c(=O)n(CCCc3ccccc3)c(=O)n2C)c1	0%	5%	0%	-6%	8%
CC(C)S(=O)(=O)C1=NSC2=NC(=O)/C(=C\c3ccc(-c4cccc(C(=O)O)c4)o3)C(=N)N21	-2%	17%	0%	10%	17%
COc1ccc(CCNC(=O)CCCn2c(=O)c3cccn3c3ccc(F)cc32)cc1OC	11%	8%	10%	-15%	2%
O=C1C[C@@H](O)[C@@H](O)[C@H]2[C@@H]3C(=O)N(c4cccc(Oc5ccccc5)c4)C(=O)[C@@H]3CC[C@H]12	-4%[11.2 µM]	-3%[11.6 µM]	u	-6%[11.6 µM]	-3%[11.5 µM]
Cc1ccc(C(=O)Oc2csc(=S)n2C(=O)c2ccc(C)cc2)cc1	2%	-30%	-12%	u	10µM*
N#CC1=C(N)C2=CCCC[C@H]2[C@H](c2ccc(Br)cc2)C1(C#N)C#N	-4%	u	5%	u	14µM*
CCOc1ccc(S(=O)(=O)Nc2cccc(-c3ccc(N4CCCC4)nn3)c2)cc1	-7%	-28%	20µM*[quencher]	-6%	-9%
Cc1ccc(-n2c(SCc3ccccc3F)nc3[nH]ncc3c2=O)cc1Cl	-5%	-26%	-2%	-15%	1%
O=C(CN1C(=O)COc2ccc(S(=O)(=O)N3CCOCC3)cc21)N1CCN(c2ccc(Cl)cc2)CC1	-5%	-12%	0%	0%	3%
CC(NC(=O)C1CCN(S(=O)(=O)c2ccc(F)cc2)CC1)c1ccccc1 (stereo unspecified)	3%	4%	-3%	-8%	1%
COC1=CC(=O)C(O)=C/C1=C\C=C\c1ccccc1	-6%	u	-6%	16µM*	7.9µM*
O=C(NNc1ccc(Cl)cc1)c1c(F)cccc1Cl	-8%	-12%	-2%	4%	-11%

Screening data from PubChem BioAssay.
